High-throughput results (PubChem BioAssay)
Shown are actives, neighbours in structure and some others; about 6% of the full set was active somewhere.
D3 antag: qHTS of D3 Dopamine Receptor Antagonist: qHTS; D(3) dopamine receptor (Homo sapiens), P35462; D3R cells, DiscoveRx beta-arrestin luminescence, antagonist mode; hits give low values; max response, negative = inhibition, %; 360,000 compounds, 2.5% hits; AID 652054, 2013; in the data active means max response below about -50%; inconclusive means no clear call, values can overlap the other calls
Target sequence (P35462 whole entry, looked up): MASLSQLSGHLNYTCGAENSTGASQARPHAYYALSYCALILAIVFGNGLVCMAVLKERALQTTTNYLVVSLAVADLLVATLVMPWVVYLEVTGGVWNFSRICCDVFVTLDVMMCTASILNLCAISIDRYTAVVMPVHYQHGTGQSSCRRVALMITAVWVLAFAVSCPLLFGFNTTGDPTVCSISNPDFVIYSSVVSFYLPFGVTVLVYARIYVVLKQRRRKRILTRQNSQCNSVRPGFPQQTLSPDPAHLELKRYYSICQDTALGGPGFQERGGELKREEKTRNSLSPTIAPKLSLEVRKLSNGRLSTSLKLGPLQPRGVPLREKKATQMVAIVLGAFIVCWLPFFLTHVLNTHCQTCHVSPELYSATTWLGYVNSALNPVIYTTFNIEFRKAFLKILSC
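Cells expressing the human receptor were seeded at 1500 cells/well, incubated overnight at 37 degrees C in 5% CO2, then exposed to library compounds with dopamine controls for 90 minutes at 37 degrees C before luminescent detection.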
BCR signal inh: qHTS Assay to Find Inhibitors of Chronic Active B-Cell Receptor Signaling. ABC-DLBCL IkBa-CBG/CBR reporter, luminescence ratio, 4 h. Potency, µM (titrated, usually from 46.1 µM), usual class: inhibitors. 340,000 compounds, 0.05% hits. AID 493014, 2011; active means well fitted inhibition curve with a large enough effect in the signal ratio, with a control signal flat, not every such curve was filed as active; inconclusive means small, poorly fitted or top-dose-only effect, or effect the other way, or a change in a side signal; the % refers to the signal ratio
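Doxycycline induced both beetle luciferases in TMD8 lymphoma cells; IKK-driven degradation limits the IkappaBalpha-fused green signal, while red luminescence normalises for cell number and nonspecific effects. Compounds tested up to 46 uM, 4 hrs.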
D1 PAM: Potentiators of Human D1 Dopamine Receptor: qHTS; AID 504651, 2011; HEK293 TREx D1 cells, calcium flux, dopamine EC20 potentiation; potentiation, % at 10 µM; 360,000 compounds, 0.036% hits; in the data active means potentiation above about 30%
D1 antag: Antagonist of Human D 1 Dopamine Receptor: qHTS; activity change, negative = inhibition, % at 10 µM; 360,000 compounds, 3.2% hits; HEK293 TREx D1 cells, calcium flux, dopamine EC80; hits give low values; in the data active means activity change below about -30%
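HEK293 T-REx cells expressing inducible, force-coupled D1 receptor; no-wash Ca dye, 30–90 min RT. Cmpd → 180 s read at 1 Hz → EC80 DA → 180 s read.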
D1 ag: Allosteric Agonists of the Human D1 Dopamine Receptor: qHTS | activation, % at 2 µM | HEK293 T-REx D1 cells, calcium flux, agonist mode | 360,000 compounds, 1% hits | D(1A) dopamine receptor (Homo sapiens), P21728; in the data active means activation above about 30%
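Agonism was scored from calcium flux recorded over 180 s (1 read/s) after pintool compound addition, following a 10-cycle baseline. Cells were inducible force-coupled HEK293 TREx D1, plated overnight at 30 C and loaded with no-wash calcium dye.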
D3 ag: qHTS of D3 Dopamine Receptor Agonist: qHTS; D(3) dopamine receptor (Homo sapiens), P35462; AID 652048, 2013; 410,000 compounds, 0.58% hits; max activation, %; D3R DiscoveRx beta-arrestin cells, luminescence, 90 min; in the data active means max activation above about 30%
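Agonist-mode cell screen: cells plated at 1500/well and incubated overnight at 37 °C, then exposed to library compounds for 90 min at 37 °C. Detection reagent was added for 30–60 min at room temperature, and luminescence was read.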
A number is an active result; i = inactive; ? = inconclusive; nt = not tested or not shown.

SMILES	D3 antag	BCR signal inh	D1 PAM	D1 antag	D1 ag	D3 ag
CCOC(=O)c1sc(NC(=O)CSc2nccc(C)n2)c(C#N)c1C	i	i	i	nt	i	i
COc1ccc(NC(=O)Cn2c(=O)n(CCc3ccccc3)c(=O)c3c4c(sc32)CCCC4)cc1	nt	nt	i	i	i	i
COc1cc(O)cc(O)c1C(=O)/C=C/c1ccccc1	i	?	i	i	i	i
CN(C(=O)c1cc2n(n1)C(C(F)(F)F)CC(c1ccco1)N2)c1ccccc1 (stereo not given)	i	i	i	-50	i	i
c1cc2c(cc1Cn1cnnn1)OCO2	-57.3	i	i	i	i	i
CCOC(=O)C1(CCOc2ccccc2)CCN(Cc2cccc(-n3cccn3)c2)CC1	-60.4	i	i	i	i	i
CCOc1ccccc1-n1cc2c(c1-c1ccc(OC)cc1)c(=O)n(C)c(=O)n2C	nt	nt	i	i	i	i
COc1cccc(CC2(CO)CCCN(Cc3c(C)cc(C)cc3-n3cccn3)C2)c1 (stereo not given)	i	i	i	-36	i	i
Cc1cccc(-c2nc(CCNC(=O)Cc3ccccc3)cs2)c1	nt	nt	i	i	i	i
CCNC(=O)c1ccc(NS(=O)(=O)c2ccc3[nH]c(=O)[nH]c3c2)cc1	i	?	i	-41	i	i
COc1ccc(-n2nc(C#N)c(Cl)cc2=O)cc1	-104	?	i	i	i	i
CCOC(=O)C1=CN(Cc2cccc(F)c2)S(=O)(=O)NC1c1cccc(OC)c1 (stereo not given)	i	?	nt	nt	nt	i
O=C(CSc1nc(-c2ccccc2)nn1C(=O)c1ccccc1)Nc1cccc([N+](=O)[O-])c1	i	?	i	-33.6	i	i
CCOC(=O)[C@H]1[C@H]2COc3ccc(C)cc3[C@@H]2N2C(=O)c3cc(OC)c(OC)cc3NC(=O)[C@@]12C	-60	i	i	i	i	i
OC(CSc1ccccc1)CN1CCN(c2cccc(Cl)c2)CC1 (stereo not given)	-85	nt	nt	nt	nt	i
O=C(COc1ccc(S(=O)(=O)Nc2ccc(Cl)cc2)cc1)N1CCOCC1	i	i	i	i	31.1	i
Cc1nc(-c2ccccc2)sc1C1(C)CC(c2cccc(F)c2)=NO1 (stereo not given)	i	nt	nt	nt	nt	i
O=C(N/N=C/C1C(c2ccccc2)C1(Cl)Cl)c1cccc(Br)c1 (stereo not given)	-53	?	i	i	i	i
CN(C)C1CN(Cc2cn(Cc3ccc(Cl)cc3)nn2)S(=O)(=O)C1 (stereo not given)	i	nt	nt	nt	nt	i
CCOc1ccc(NC(=O)NCCN2CCN(c3cccc(C)c3C)CC2)cc1	-59	i	i	i	i	63
Cc1ccc(S(=O)(=O)CCC(=O)N(C)C2CCCCC2)cc1	i	i	i	-42	i	i
CC1(C)OC2COC(c3[nH]nc4c(=O)[nH]c(=O)[nH]c34)C2O1 (stereo not given)	i	nt	nt	nt	nt	i
COC(=O)CSc1nnc(-c2ccc3c(c2)OCO3)n1C	-68.8	i	i	i	i	i
Cc1ccc(N2C(=O)CSC2c2cccs2)cc1 (stereo not given)	-57	i	i	i	i	i
Cc1cc2c(c3oc(=O)c4ccccc4c13)CN(Cc1ccc(F)cc1)CO2	nt	nt	i	i	i	i
SMILES	D3 antag	BCR signal inh	D1 PAM	D1 antag	D1 ag	D3 ag
O=c1[nH]c(=O)n(CCO)c2nnn(Cc3ccccc3)c12	i	i	i	-31	i	i
CC(C)(C=O)C1=CC(=O)c2ccccc2C1=O	-111	?	i	i	i	i
COc1ccccc1N(C)C(=O)Cn1c(=O)oc2cc(S(=O)(=O)N3CCCC3)ccc21	nt	nt	i	i	i	i
N#C/C(=C\c1ccc(OCCN2CCOCC2)cc1)C(=O)Nc1ccccc1	i	i	i	-30	i	i
Cc1cccc(C)c1NC(=O)CNC(=O)Cc1c[nH]c2ccccc12	i	i	i	i	i	i
Cc1ccc(S(=O)(=O)CCC(=O)OC(C)C(=O)NC2CCCCC2C)cc1 (stereo not given)	i	i	i	-42	i	i
Cc1oc(-c2cccs2)nc1CN1CCN(CC(C)C)C(CCO)C1 (stereo not given)	i	i	i	i	i	i
CCCCn1c(NC(=O)C2CCCCC2)nc2ccccc21	i	?	i	i	i	i
Nc1nc(N2CCN(C(=O)c3ccco3)CC2)nc2ccccc12	i	i	i	i	i	i
COC(=O)c1ccc(NC(=O)CC2C(=O)N(c3cccc(OC)c3)C(=O)N2C(C)C)cc1 (stereo not given)	nt	nt	i	-32	i	i
Cc1ccc(N=Cc2cc(Cc3ccccc3Cl)cc([N+](=O)[O-])c2O)c(O)c1	-74	?	i	i	i	i
COc1ccc(OC)c(CCNc2ncnc3onc(-c4ccc(Cl)cc4)c23)c1	nt	nt	i	i	i	i
C/C(=N\Nc1nnc(C)c(=O)[nH]1)C(=O)O	-52	i	i	i	i	i
COC(=O)c1ccccc1NC(=O)CSc1cc(-c2ccccc2)nc(C)n1	nt	nt	i	i	i	i
CCN(C(=O)COc1ccc(C(C)=O)cc1)c1cccc2ccccc12	-72	?	nt	nt	nt	i
N/C(Cc1nc(-c2ccc(F)cc2)cs1)=N\O	i	?	i	i	i	i
CC1CCCN(CC(=O)Nc2ccc(S(=O)(=O)N3C(C)CCCC3C)cc2)C1 (stereo not given)	-51	nt	nt	nt	nt	i
OC(CCCN1CCC(O)(c2ccc(Cl)cc2)CC1)c1ccc(F)cc1 (stereo not given)	-113.9	i	i	-36.8	31.8	i
NS(=O)(=O)c1ccc(Nc2nc(-c3ccc(O)cc3)cs2)cc1	i	?	i	i	i	i
COc1cc2c(=O)n(CCC(=O)NCC3CCCO3)c(=O)n(CC(=O)c3ccc(Cl)cc3)c2cc1OC (stereo not given)	i	i	i	-30	i	i
CCCCN1CC(=O)N2[C@@H]3c4cc(OC)ccc4OC[C@@H]3[C@H](C(=O)OCC)[C@]2(C)C1=O	i	nt	nt	nt	nt	49
CCC(=O)OCOc1ccc(/C=C2/CCC(CN(C)C)C2=O)cc1 (stereo not given)	-87	nt	nt	nt	nt	i
O=c1[nH]c(CN2CCN(S(=O)(=O)/C=C/c3ccccc3)CC2)nc2ccccc12	i	i	i	i	i	i
